Data from the supplement of paper PMC8253809.
Values joined by “and” are separate entries in the source; they are usually repeats but may differ in a detail not shown here. Identical values can stand only once.

Columns and labels:
Test in all cases: growth inhibition (% activity, log2 RLU normalised to DMSO / staurosporine); higher = more growth inhibition
Settings in all cases: 33 µM
[1] = test system: DIPGX29 (H3.3 K27M diffuse intrinsic pontine glioma line)
Summary of the method: (§1)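 In triplicate, pHGG cell lines and H9-derived neural stem cells were treated for 7 days at 37 °C, 5% CO2 with approved drugs at a single final concentration of about 33 μM, added by pin tool. CellTiter-Glo luminescence, after log2 transformation, was normalised on each plate to % activity between solvent and positive control wells. Growth inhibition is reported as the median across replicates.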

[2] = test system: DIPGX37 (H3.3 K27M diffuse intrinsic pontine glioma line)
Summary of the method: as §1

[3] = test system: DIPGX7 (H3.3 K27M diffuse intrinsic pontine glioma line)
Summary of the method: as §1

[4] = test system: DIPGX9 (diffuse intrinsic pontine glioma line)
Summary of the method: as §1

[5] = test system: HGGX39 (paediatric high-grade glioma line)
Summary of the method: as §1

[6] = test system: HGGX6 (H3.3 G34R paediatric high-grade glioma line)
Summary of the method: as §1

[7] = test system: HNSC
Summary of the method: as §1

[8] = test system: SUDIPGIV (diffuse intrinsic pontine glioma line)
Summary of the method: as §1

[9] = test system: SUDIPGVI (diffuse intrinsic pontine glioma line)
Summary of the method: as §1

[10] = test system: SUDIPGXIII (diffuse intrinsic pontine glioma line)
Summary of the method: as §1

SMILES	growth inhibition [1]	growth inhibition [2]	growth inhibition [3]	growth inhibition [4]	growth inhibition [5]	growth inhibition [6]	growth inhibition [7]	growth inhibition [8]	growth inhibition [9]	growth inhibition [10]
CN(C)C/C=C/C(=O)Nc1cc2c(Nc3ccc(F)c(Cl)c3)ncnc2cc1O[C@H]1CCOC1	21.1%	8.76%	29.6%	14.3%	11.5%	47.5%	59.4%	10.9%	-0.744%	0.97%
O=C(O)c1cc(/N=N/c2ccc(O)c(C(=O)O)c2)ccc1O	-0.786%	0.929%	0.432%	0.755%	1.33%	0.125%	11.3%	-0.724%	-2.65%	0.343%
COC(=O)Nc1nc2cc([S+]([O-])c3ccccc3)ccc2[nH]1 (stereo not given)	4.96%	6.45%	4.77%	5.87%	4.89%	4.72%	19.2%	6.67%	5.46%	0.605%
CCOC(=O)CC(=O)N1CCSC1COc1ccccc1OC (stereo not given)	2.29%	3.41%	3.11%	1.18%	5.96%	2.78%	3.53%	4.58%	2.42%	-0.201%
CO[C@H]1C[C@@H]2CC[C@@H](C)[C@@](O)(O2)C(=O)C(=O)N2CCCC[C@H]2C(=O)O[C@H]([C@H](C)C[C@@H]2CC[C@@H](OCCO)[C@H](OC)C2)CC(=O)[C@H](C)/C=C(\C)[C@@H](O)[C@@H](OC)C(=O)[C@H](C)C[C@H](C)/C=C/C=C/C=C/1C	4.26%	2.47%	3.53%	14%	8.9%	7.45%	7.71%	1.16%	10.5%	1.36%
C[C@H]1O[C@H](O[C@H]2[C@H](O)[C@@H](O)[C@@H](O[C@H]3[C@H](O)[C@@H](O)C(O)O[C@@H]3CO)O[C@@H]2CO)[C@H](O)[C@@H](O)[C@@H]1N[C@H]1C=C(CO)[C@@H](O)[C@H](O)[C@H]1O (stereo not given in full)	-1.13%	-1.58%	-0.631%	-1.81%	-1.75%	-0.366%	-2.81%	-2.71%	-0.59%	-0.463%
CC(C)(CO)[C@@H](O)C(=O)NCCC(=O)O	-2.53%	-0.522%	-0.818%	-0.68%	-0.909%	-0.397%	-0.802%	-0.366%	-3.69%	1.65%
O=C(O)[C@H](CC(=O)N1C[C@H]2CCCC[C@H]2C1)Cc1ccccc1	0.852%	-5.28%	0.289%	1.86%	1.09%	0.619%	1.48%	1.74%	1.16%	-1.34%
COc1cc(NS(=O)(=O)c2ccc(N)cc2)nc(OC)n1	1.59%	1.08%	2.92%	1.55%	1.71%	2.67%	1.56%	0.337%	2.95%	-1.53%
CCCOc1ccc(C(=O)OCCN(CC)CC)cc1N	-3.81%	-2.51%	0.125%	-2.19%	6.15%	3.2%	4.12%	-0.212%	-1.94%	0.093%
O=C(OCC(O)CO)c1ccccc1Nc1ccnc2cc(Cl)ccc12 (stereo not given)	0.939%	1.64%	-1.23%	1.63%	3.28%	1.2%	0.63%	-4.61%	2.77%	0.927%
Nc1nc(O)c2ncn(CCC(CO)CO)c2n1	-0.633%	1.72%	0.291%	-0.106%	0.105%	-0.242%	0.639%	0.184%	1.56%	0.273%
C=C[C@H]1CN2CC[C@H]1C[C@H]2[C@H](O)c1ccnc2ccc(OC)cc12	2.06%	3.05%	2.14%	2.35%	3.17%	1.13%	2.99%	2.17%	4.23%	-0.182%
O=C(c1ccc(OCCN2CCCCC2)cc1)c1c(-c2ccc(O)cc2)sc2cc(O)ccc12	8.18%	-0.349%	22.3%	1.84%	6.41%	7.69%	1.59%	0.509%	-4.3%	2.77%
CCOC(=O)c1ccc(N)cc1	-1.1%	0.286%	-0.777%	-2.99%	-1.05%	-1.96%	-1.55%	-0.0558%	-0.0967%	0.467%
OC(CNCC(O)C1CCc2cc(F)ccc2O1)C1CCc2cc(F)ccc2O1 (stereo not given)	4.79%	3.01%	2.85%	4%	4.24%	6.9%	2.72%	2.21%	-0.86%	2.62%
CC12CC3CC(C)(C1)CC(N)(C3)C2	0.0357%	-0.52%	0.741%	1.54%	1.57%	1.17%	-0.299%	0.153%	0.617%	1.06%
COc1cc2nc(N3CCN(C(=O)c4ccco4)CC3)nc(N)c2cc1OC	7.72%	-2.22%	1.17%	3.48%	-0.781%	18.9%	-0.602%	-3.54%	-4.38%	-1.72%
CCOC(=O)[C@H](CCc1ccccc1)N[C@H]1CCc2ccccc2N(CC(=O)O)C1=O	-0.274%	-0.666%	0.62%	-1.51%	-0.668%	-3.48%	0.9%	-2.69%	-7.43%	-0.0284%
CCC1=C(C)CN(C(=O)NCCc2ccc(S(=O)(=O)NC(=O)N[C@H]3CC[C@H](C)CC3)cc2)C1=O	1.44%	2.15%	-0.131%	1.61%	-0.27%	0.0487%	4.42%	-0.00514%	1.62%	0.817%
CN(C)CCC(c1ccc(Br)cc1)c1ccccn1 (stereo not given)	-0.2%	1.72%	0.687%	0.118%	1.57%	-1.76%	4.12%	-0.116%	-0.379%	1.63%

SMILES	growth inhibition [1]	growth inhibition [2]	growth inhibition [3]	growth inhibition [4]	growth inhibition [5]	growth inhibition [6]	growth inhibition [7]	growth inhibition [8]	growth inhibition [9]	growth inhibition [10]
CC(=O)Oc1cc(C(F)(F)F)ccc1C(=O)O	-1.87%	-1.02%	-1.55%	-0.552%	-0.882%	0.0377%	-4.31%	-2.59%	-2.15%	-2.75%
O=c1c(-c2ccc(O)cc2)coc2cc(O)ccc12	-1.42%	-0.456%	-0.191%	-0.874%	1.36%	-0.307%	-2.12%	-0.853%	-1.44%	0.974%
CC(C)c1c(C(=O)Nc2ccccc2)c(-c2ccccc2)c(-c2ccc(F)cc2)n1CC[C@@H](O)C[C@@H](O)CC(=O)O	16.8%	-10%	21.8%	7.54%	42.1%	23%	65.6%	32.1%	-0.629%	39.2%
CO[C@H]1O[C@@H]2O[C@@]3(C)CC[C@H]4[C@H](C)CC[C@@H]([C@H]1C)[C@@]24OO3	0.229%	0.466%	1.37%	2.08%	3.99%	5.37%	3.37%	13.7%	1.25%	14.3%
OCCOCCN1CCN(C2=Nc3ccccc3Sc3ccccc32)CC1	0.62%	0.529%	4.12%	1.36%	2.86%	2.19%	0.74%	-0.167%	-0.798%	1.66%
CCN(CC)CCOC(=O)c1ccc(N)cc1	1.14%	-1.44%	2.21%	1.17%	3.11%	0.874%	2.07%	1.58%	1.31%	0.856%
CCN(CC)C(=O)/C(C#N)=C/c1cc(O)c(O)c([N+](=O)[O-])c1	-0.0111%	1.83%	-1.51%	0.533%	0.054%	-0.625%	-2.42%	-1.01%	-0.299%	1.29%
O=P(O)(O)C(O)(Cc1cccnc1)P(=O)(O)O	0.184% and -0.127%	-0.218% and -0.408%	2.03% and 0.167%	0.335% and 1.09%	3.43% and 1.8%	2.06% and -1.19%	2.32% and -0.808%	-0.292% and 0.354%	-0.685% and 2.28%	-0.822% and -0.975%
COc1cc(Nc2c(C#N)cnc3cc(OCCCN4CCN(C)CC4)c(OC)cc23)c(Cl)cc1Cl	8.64%	2.05%	4.98%	6.92%	9.47%	10.9%	41.9%	-1.39%	8.4%	1.71%
Cc1onc(-c2c(Cl)cccc2Cl)c1C(=O)N[C@@H]1C(=O)N2[C@@H]1SC(C)(C)[C@@H]2C(=O)O	1.78%	1.6%	0.879%	0.739%	2.25%	1.63%	-0.363%	1.41%	2.27%	-0.796%
Nc1ccc(C(=O)O)c(O)c1	0.612%	1.18%	0.982%	0.745%	1.12%	1.72%	-0.259%	0.343%	-1.22%	-1.06%
CCCc1cc(=O)[nH]c(=S)[nH]1	-0.542%	1.03%	-0.794%	1.7%	-0.649%	-0.265%	-0.282%	-1.58%	0.156%	1.61%
NNC(=O)c1ccncc1.Nc1ccc(C(=O)O)c(O)c1	0.532%	2.72%	1.7%	2.6%	2.23%	1.63%	-0.818%	0.972%	3.47%	-1.36%
CCN1CCN(C(=O)NC(C(=O)NC2C(=O)N3C(C(=O)O)=C(CSc4nnnn4C)CSC23)c2ccc(O)cc2)C(=O)C1=O (stereo not given)	-4.55%	0.256%	-3.04%	-2.18%	0.547%	-2.32%	-1.87%	-3.07%	-2.25%	-0.109%
CCN1CC(CCN2CCOCC2)C(c2ccccc2)(c2ccccc2)C1=O (stereo not given)	3.26%	4.12%	3.42%	1.56%	3.54%	3.39%	6.96%	3.42%	2.27%	-0.683%
CC(C(=O)O)c1ccc2c(c1)CC(=O)c1ccccc1S2 (stereo not given)	1.3%	4.16%	2.06%	1.25%	2.45%	2.99%	1.66%	-1.48%	4.71%	0.56%
CC(C(=O)O)c1ccc2c(c1)Cc1cccnc1O2 (stereo not given)	0.469%	2.25%	2.38%	1.73%	3.25%	2.19%	2.91%	-1.77%	3.45%	-1.63%
Cn1c(=O)c2c(ncn2CC2OCCO2)n(C)c1=O	0.735%	3.27%	0.989%	0.338%	4.64%	-0.428%	12.2%	2.59%	1.02%	0.38%
Cc1ccccc1N1C(=O)c2cc(S(N)(=O)=O)c(Cl)cc2NC1C (stereo not given)	-2.6%	0.236%	-3.01%	-0.0701%	-1.7%	-0.825%	-3.02%	-1.65%	-1.57%	-0.324%
CN(C)CCOc1ccc(/C(=C(/CCCl)c2ccccc2)c2ccccc2)cc1	2.43%	1.15%	6.73%	0.45%	5.94%	5.5%	2.79%	2.82%	0.578%	-0.556%
